Test [1] relates to HaCat. The experiment in a line: Cytotoxic Profiling of Annotated Libraries Using Quantitative High-Throughput Screening (AID 1296008). For max response: % is set by controls: 0 for no effect and ±100 for the full control effect. Note: potency is the fitted concentration of half-maximal effect. Conditions: Five cell lines viability, CellTiter-Glo ATP luminescence, 48-72 h; max response: stronger effect = lower value. The essentials: (§1)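 Cells exposed to compounds for 48 or 72 hr at 37 degrees Celsius. Viability read as ATP-coupled luminescence with CellTiter-Glo after 10 min at room temperature.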
In general terms: Cellular ATP, detected with luciferase, serves as a proxy for viable cell number.

The next test relates to KB-3-1. The description is as above. Conditions: Five cell lines viability, CellTiter-Glo ATP luminescence, 48-72 h; max response: stronger effect = lower value. The essentials: as §1
Test [2] has as its system HACAT. Briefly: qHTS assay to identify novel small-molecules to repurpose for Merkel cell carcinoma treatment (AID 1296009). Conditions: MCC and control cell lines, CellTiter-Glo viability, 72 h; at 44.8 µM (top of the series) unless noted. The essentials: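 Dose-response viability screen; 72 hr exposure at 37 degree celsius; CellTiter-Glo added, 10 min room temperature, luminescence read; RLUs scaled between no-cell and DMSO wells.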
Background: Quantitative high-throughput screening tests each substance at several concentrations.

The next test relates to NIH3T3. Briefly: Cytotoxic Profiling of Annotated Libraries Using Quantitative High-Throughput Screening (AID 1296008). For max response: % is set by controls: 0 for no effect and ±100 for the full control effect. Note: potency is the fitted concentration of half-maximal effect. Conditions: Five cell lines viability, CellTiter-Glo ATP luminescence, 48-72 h; max response: stronger effect = lower value. The essentials:
as §1

SMILES strings stand for the structures. Results filed as inconclusive are left out. A number with no mark means an inactive call. Calls of active or inactive are those of the source. Calls come from the whole dose curve; as a rule, active = well fitted inhibition curve with a large enough effect; inconclusive = small, poorly fitted or top-dose-only effect; inactive = flat fitted curve, though single readings scatter.
Note: nearly all actives have a fitted effect of over 60% in size.

Turning to `CC[C@H]1OC(=O)[C@H](C)[C@@H](O[C@H]2C[C@@](C)(OC)[C@@H](O)[C@H](C)O2)[C@H](C)[C@@H](O[C@H]2O[C@H](C)C[C@H](N(C)C)[C@H]2O)[C@](C)(O)C[C@@H](C)C(=O)[C@H](C)[C@@H](O)[C@]1(C)O`, the compound was classed as inactive in the test with HaCat [1]. Also, in the test on KB-3-1, the max response was 8.4%. For the same compound, the outcome with HACAT [2] was “inactive [at 17.4 µM]”.

Consider `O=C(C1CCCCC1)N(CCN1CCN(c2ccccc2O)CC1)c1ccccn1`, for which the call in the test on HaCat [1] and in the test on HACAT [2] was inactive. Also, the max response in the test with KB-3-1 was -15.9%.

Turning to `CCOC(=O)N1CCC(CN(Cc2ccc(Cl)cc2)Cc2ccc([N+](=O)[O-])s2)C1` (stereo not given), the max response in the test with HaCat [1] was -2.73%; in the test with NIH3T3, -3.24%.

For the compound `COc1ccc(OC)c(-c2ccc(NC(=O)c3ccncc3F)cc2)c1`, the max response was -19.1% in the test on HaCat [1] and 0.707% with NIH3T3.

As for `O=C(NCCN1CCN(c2cccc3ccc(O)cc23)CC1)c1ccc(F)cc1`, the max response with HaCat [1] was -4.85%; in the test with NIH3T3 it was 3.66%.

As to `O=C(CCl)Nc1cccc(NC2=NS(=O)(=O)c3ccccc32)c1`, the result in the test with HaCat [1] and in the test on HACAT [2] was inactive. The Potency in the test on KB-3-1 was 14.6 µM (active).

Consider `CN(C)CCC(CSc1ccccc1)Nc1ccc(S(=O)(=O)NC(=O)c2ccc(N3CCN(Cc4ccccc4-c4ccc(Cl)cc4)CC3)cc2)cc1[N+](=O)[O-]` (stereo not given), for which the Potency with HaCat [1] was 23.1 µM (active). Also, in the test on NIH3T3, the max response was -12.9%.

On to `COc1ccc(-c2ccccc2)cc1NS(=O)(=O)c1cc(Cl)cc(Cl)c1O`, for which, in the test with HaCat [1], the outcome was inactive. The max response with KB-3-1 is 4.02%. For the same compound, the outcome in the test with HACAT [2] is “inactive [at 17.4 µM]”.

With `COc1cc(/C=C/C(=O)NCCn2c(C(F)(F)F)cc3ccccc32)cc(OC)c1OC`, the max response in the test with HaCat [1] is -29.1%; with NIH3T3, -23.8%.

Consider `COc1ccc(C#Cc2ccc(C(=O)N3CCC[C@@H](CO)C3)cc2)cc1`, for which the max response was 1.97% in the test on HaCat [1] and -25.7% in the test on NIH3T3.

On to `COc1ccc(C2=NC(c3ccc(Cl)cc3)C(c3ccc(Cl)cc3)N2C(=O)N2CCNC(=O)C2)c(OC(C)C)c1` (stereo not given), for which the compound was classed as inactive in the test on HaCat [1], in the test on KB-3-1 and with HACAT [2].

As to `CCOc1ccc(S(=O)(=O)N2CCCCCC2)c2ccccc12`, the result in the test on HaCat [1], in the test on NIH3T3 and in the test on HACAT [2] was inactive. For the same compound, the max response in the test with KB-3-1 is -18.9%.

As to `C=CC(=O)N1CCC(Oc2cc3c(Nc4ccc(Cl)c(Cl)c4F)ncnc3cc2OC)CC1`, the max response in the test on HaCat [1] was -116%. For the same compound, in the test on NIH3T3, the Potency was 14.6 µM (active).

For `CC(=O)O[C@@H]1C2=C(O)C(=O)[C@](C)(OC(C)=O)C(=O)C2=CO[C@@]12O[C@@H](C)CC[C@H]2OC(C)=O`, the compound was classed as inactive in the test with HaCat [1] and with KB-3-1. Moreover, the max response in the test on NIH3T3 was -10.7%. In the test with HACAT [2], the outcome is “inactive [at 17.4 µM]”.

`C=C1C(=O)O[C@@H]2/C=C(\C)CC/C=C(\C)CC[C@@H]12`: the compound was classed as inactive in the test with HaCat [1] and in the test with HACAT [2]. In addition, the max response with KB-3-1 was -12.1%.

Take `O=C(Nc1ccc2[nH]c(=O)oc2c1)C(=O)N1CCC(Cc2ccc(F)cc2)CC1`: the max response in the test on HaCat [1] is 4.96%; in the test on NIH3T3 it was -23.6%.

Consider `C=CC(=O)Nc1cc(-n2c(=O)ccc3cnc4ccc(-c5ccc(NS(C)(=O)=O)cc5)cc4c32)ccc1C`, for which the max response in the test on HaCat [1] was -9.43%; in the test with NIH3T3 it was -11.5%.

Turning to `C=C(C(=O)O[C@H]1C/C(C)=C/CC/C(CO)=C/[C@H]2OC(=O)C(=C)[C@H]12)C(O)CO` (stereo not given in full), the outcome in the test on HaCat [1] and in the test on HACAT [2] was inactive. Further, in the test on KB-3-1, the max response was -10.8%.

In the case of `C[C@@H]1O[C@@H](O[C@H]2[C@@H]3C=CO[C@@H](O[C@@H]4O[C@H](CO)[C@@H](O)[C@H](O)[C@H]4O)[C@@H]3[C@@]3(CO)O[C@@H]23)[C@H](O)[C@H](OC(=O)/C=C/c2ccccc2)[C@H]1O`, the compound was classed as inactive in the test with HaCat [1] and in the test on KB-3-1. The outcome in the test on HACAT [2] is “inactive [at 17.4 µM]”.

Take `C=C1C(=O)OC2CC(C)=C(C(C)CCCOC(C)=O)C(OC(=O)CC(C)CC)C12` (stereo not given): the values for the max response in the test on HaCat [1] and with NIH3T3 were -2.4% and -17.5%, respectively.

Take `Cc1cnc(-c2ccccc2C(C)C)nc1NCc1ccc(-n2ccnn2)cc1`: the max response was -29.3% in the test with HaCat [1] and -17% in the test with NIH3T3.

In the case of `CC12CCC(OC3OC(CO)C(O)C(O)C3OC3OC(CO)C(O)C(O)C3O)CC1CCC1C2CCC2(C)/C(=C3/COC(=O)C3)CCC12O` (stereo not given), the max response in the test with HaCat [1] is -19.3%; in the test on NIH3T3, -1.69%.

On to `COc1ccccc1N1CCN(CC[C@@](C)(C(=O)C2CCCCC2)c2ccccc2)CC1`, for which the values for the max response in the test with HaCat [1] and with NIH3T3 were -16.7% and -6.96%, respectively.

Turning to `C#CCNCc1cc2cc(OCc3ccccc3)ccc2[nH]1`, the max response in the test with HaCat [1] is -12.3%; in the test on NIH3T3, -24.7%.

Consider `CS/C=C/C(=O)O[C@@H]1CCC2=CC(=O)C(=C(C)C)C[C@]2(C)[C@H]1C`, for which the max response was -6.05% in the test on HaCat [1] and -13.9% in the test on NIH3T3.

For `COc1ccc(-c2csc(NC(=O)[C@H]3CCCCN3S(=O)(=O)c3ccc(C)cc3)n2)cc1`, the outcome in the test with HaCat [1] and with HACAT [2] was inactive. In the test on KB-3-1, the max response is -25.1%.

Source of the values: PubChem BioAssay (NCATS).
